# According to ChEMBL document CHEMBL3988442, “University of Dundee, Small-Polar-MMV Screening Library” (2021):
# For some of these results: Potency and affinity values are given separately.
# What was measured:
# Design in all cases: scale not given: direction of the effect not stated beside the values
# [1] = target: Protein translocase subunit SecA (Escherichia coli (strain K12)) (UniProt P10408); experiment: Assay to Identify E. coli SecA ATPase Inhibitors; assay type: functional; conditions: 30 µM
# [2] = target: T1, Ubiquitin-activating enzyme e1, putative (Leishmania donovani (strain BPK282A1)) (UniProt E9BSI1); experiment: Leishmania donovani Ubiquitin Activating Enzyme (LdE1); assay type: functional; conditions: 30 µM
# T1 sequence (whole entry): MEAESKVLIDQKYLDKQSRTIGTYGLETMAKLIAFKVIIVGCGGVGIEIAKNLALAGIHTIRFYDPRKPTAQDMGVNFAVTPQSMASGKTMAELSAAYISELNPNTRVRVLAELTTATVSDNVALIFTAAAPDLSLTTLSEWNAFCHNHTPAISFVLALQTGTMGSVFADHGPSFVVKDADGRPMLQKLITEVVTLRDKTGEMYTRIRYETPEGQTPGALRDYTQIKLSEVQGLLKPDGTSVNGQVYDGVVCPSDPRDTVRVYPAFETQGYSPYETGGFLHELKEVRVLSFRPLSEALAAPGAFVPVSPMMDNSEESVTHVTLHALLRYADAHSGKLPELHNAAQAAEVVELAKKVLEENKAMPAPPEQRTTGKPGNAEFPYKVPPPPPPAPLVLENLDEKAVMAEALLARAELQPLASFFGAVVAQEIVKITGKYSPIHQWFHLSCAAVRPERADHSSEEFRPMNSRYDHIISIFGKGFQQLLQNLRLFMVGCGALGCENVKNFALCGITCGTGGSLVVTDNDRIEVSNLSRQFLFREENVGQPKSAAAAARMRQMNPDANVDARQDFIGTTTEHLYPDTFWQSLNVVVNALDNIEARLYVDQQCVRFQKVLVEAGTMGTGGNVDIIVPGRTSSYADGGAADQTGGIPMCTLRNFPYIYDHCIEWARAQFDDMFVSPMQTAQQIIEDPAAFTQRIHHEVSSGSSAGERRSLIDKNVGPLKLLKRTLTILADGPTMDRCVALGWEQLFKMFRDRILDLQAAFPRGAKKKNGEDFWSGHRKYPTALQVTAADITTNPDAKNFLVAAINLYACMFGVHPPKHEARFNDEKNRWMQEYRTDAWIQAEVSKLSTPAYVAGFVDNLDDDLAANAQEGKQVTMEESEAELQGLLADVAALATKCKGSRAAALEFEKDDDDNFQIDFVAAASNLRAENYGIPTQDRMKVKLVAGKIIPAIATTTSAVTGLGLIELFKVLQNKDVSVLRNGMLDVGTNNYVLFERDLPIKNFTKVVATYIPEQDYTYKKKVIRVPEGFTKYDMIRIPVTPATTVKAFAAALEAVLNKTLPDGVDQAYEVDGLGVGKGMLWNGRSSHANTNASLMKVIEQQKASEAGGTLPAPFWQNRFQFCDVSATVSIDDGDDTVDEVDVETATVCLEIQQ
# [3] = target: Sialic acid-binding Ig-like lectin 9 (Homo sapiens) (UniProt Q9Y336); experiment: Hs-Siglec9 ALPHAscreen SOP 20170721; conditions: 10 µM
# Trypanosoma cruzi = experiment: Trypanosoma cruzi phosphomannomutase and mannose-1-phosphate guanylyltransferase assay; assay type: functional; conditions: 10 µM
# [4] = target: T2, Arginase-2, mitochondrial (Homo sapiens) (UniProt P78540); experiment: in vitro enzyme assay to detect the production of urea directly proportional to the activity of Arginase II; assay type: functional; conditions: 33.3 µM; note: in the data most compounds retested in dose-response had high values
# T2 sequence (whole entry): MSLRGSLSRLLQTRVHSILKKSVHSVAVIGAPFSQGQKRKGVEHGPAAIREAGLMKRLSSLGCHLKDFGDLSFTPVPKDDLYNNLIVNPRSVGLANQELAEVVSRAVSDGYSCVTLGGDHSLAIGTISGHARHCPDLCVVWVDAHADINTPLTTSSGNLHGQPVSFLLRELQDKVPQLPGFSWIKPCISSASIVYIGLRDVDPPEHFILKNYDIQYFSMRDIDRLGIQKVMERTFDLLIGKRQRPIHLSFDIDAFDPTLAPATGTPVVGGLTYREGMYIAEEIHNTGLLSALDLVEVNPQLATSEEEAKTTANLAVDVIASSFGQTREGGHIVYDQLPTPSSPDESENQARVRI
# [5] = target: T3, Proteasome subunit beta (Trypanosoma cruzi) (UniProt O96673); experiment: Trypanosoma cruzi proteasome chymotrypsin-like activity (TcProtChymo) assay.; note: in the data most compounds retested in dose-response had high values; assay type: functional; conditions: 9.37 µM
# T3 sequence (whole entry): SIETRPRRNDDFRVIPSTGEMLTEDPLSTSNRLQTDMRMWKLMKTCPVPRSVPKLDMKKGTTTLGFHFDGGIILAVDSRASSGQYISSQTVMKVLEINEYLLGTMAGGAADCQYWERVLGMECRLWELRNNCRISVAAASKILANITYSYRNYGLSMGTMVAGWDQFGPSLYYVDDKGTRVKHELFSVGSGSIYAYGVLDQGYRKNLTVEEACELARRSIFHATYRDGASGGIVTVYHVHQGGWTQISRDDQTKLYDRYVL
# Homo sapiens = organism: Homo sapiens; experiment: To identify inhibition of the IFN signalling (Jak-Stat) pathway via expression of an eGFP reporter gene under the control of an IFN-stimulated response element (ISRE) containing MxA promoter.; assay type: functional; conditions: 30 µM
# [6] = target: T4, Tyrosyl-tRNA synthetase, putative (Trypanosoma cruzi (strain CL Brener)) (UniProt Q4DSP6); experiment: Trypanosoma cruzi tyrosyl tRNA synthetase (TcYRS) _High Tyrosine SOP; assay type: functional; conditions: 30 µM; note: in the data most compounds retested in dose-response had high values
# T4 sequence (whole entry): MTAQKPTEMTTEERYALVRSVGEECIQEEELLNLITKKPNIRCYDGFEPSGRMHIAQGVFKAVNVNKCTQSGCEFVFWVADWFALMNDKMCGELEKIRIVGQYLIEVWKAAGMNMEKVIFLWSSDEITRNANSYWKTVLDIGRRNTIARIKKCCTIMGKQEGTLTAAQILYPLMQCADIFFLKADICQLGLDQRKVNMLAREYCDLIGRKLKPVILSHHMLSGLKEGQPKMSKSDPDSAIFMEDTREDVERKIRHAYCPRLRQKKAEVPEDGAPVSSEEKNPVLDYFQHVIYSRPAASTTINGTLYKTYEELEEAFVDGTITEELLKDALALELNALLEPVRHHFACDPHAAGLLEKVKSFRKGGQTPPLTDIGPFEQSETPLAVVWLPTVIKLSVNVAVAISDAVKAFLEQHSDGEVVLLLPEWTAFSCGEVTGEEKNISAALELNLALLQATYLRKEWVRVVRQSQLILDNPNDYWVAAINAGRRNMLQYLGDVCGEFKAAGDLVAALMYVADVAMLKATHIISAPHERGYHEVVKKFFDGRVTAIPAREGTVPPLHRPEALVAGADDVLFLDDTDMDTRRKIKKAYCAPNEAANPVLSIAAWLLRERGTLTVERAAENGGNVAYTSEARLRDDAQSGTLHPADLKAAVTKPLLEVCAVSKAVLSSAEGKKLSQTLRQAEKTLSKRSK
# [7] = target: T4, Tyrosyl-tRNA synthetase, putative (Trypanosoma cruzi (strain CL Brener)); experiment: Trypanosoma cruzi tyrosyl tRNA synthetase (TcYRS) SOP; assay type: functional; conditions: 30 µM
# [8] = target: Chromo domain-containing protein 1 (Saccharomyces cerevisiae (strain ATCC 204508 / S288c) (Baker's yeast)) (UniProt P32657); experiment: ScCHD-1 Enzyme Inhibition Assay; assay type: functional; conditions: 30 µM; note: in the data most compounds retested in dose-response had high values
# Chain of Chromo domain-containing protein 1 (Saccharomyces cerevisiae (strain ATCC 204508 / S288c) (Baker's yeast)) (P32657 whole entry, the tested form may be a part): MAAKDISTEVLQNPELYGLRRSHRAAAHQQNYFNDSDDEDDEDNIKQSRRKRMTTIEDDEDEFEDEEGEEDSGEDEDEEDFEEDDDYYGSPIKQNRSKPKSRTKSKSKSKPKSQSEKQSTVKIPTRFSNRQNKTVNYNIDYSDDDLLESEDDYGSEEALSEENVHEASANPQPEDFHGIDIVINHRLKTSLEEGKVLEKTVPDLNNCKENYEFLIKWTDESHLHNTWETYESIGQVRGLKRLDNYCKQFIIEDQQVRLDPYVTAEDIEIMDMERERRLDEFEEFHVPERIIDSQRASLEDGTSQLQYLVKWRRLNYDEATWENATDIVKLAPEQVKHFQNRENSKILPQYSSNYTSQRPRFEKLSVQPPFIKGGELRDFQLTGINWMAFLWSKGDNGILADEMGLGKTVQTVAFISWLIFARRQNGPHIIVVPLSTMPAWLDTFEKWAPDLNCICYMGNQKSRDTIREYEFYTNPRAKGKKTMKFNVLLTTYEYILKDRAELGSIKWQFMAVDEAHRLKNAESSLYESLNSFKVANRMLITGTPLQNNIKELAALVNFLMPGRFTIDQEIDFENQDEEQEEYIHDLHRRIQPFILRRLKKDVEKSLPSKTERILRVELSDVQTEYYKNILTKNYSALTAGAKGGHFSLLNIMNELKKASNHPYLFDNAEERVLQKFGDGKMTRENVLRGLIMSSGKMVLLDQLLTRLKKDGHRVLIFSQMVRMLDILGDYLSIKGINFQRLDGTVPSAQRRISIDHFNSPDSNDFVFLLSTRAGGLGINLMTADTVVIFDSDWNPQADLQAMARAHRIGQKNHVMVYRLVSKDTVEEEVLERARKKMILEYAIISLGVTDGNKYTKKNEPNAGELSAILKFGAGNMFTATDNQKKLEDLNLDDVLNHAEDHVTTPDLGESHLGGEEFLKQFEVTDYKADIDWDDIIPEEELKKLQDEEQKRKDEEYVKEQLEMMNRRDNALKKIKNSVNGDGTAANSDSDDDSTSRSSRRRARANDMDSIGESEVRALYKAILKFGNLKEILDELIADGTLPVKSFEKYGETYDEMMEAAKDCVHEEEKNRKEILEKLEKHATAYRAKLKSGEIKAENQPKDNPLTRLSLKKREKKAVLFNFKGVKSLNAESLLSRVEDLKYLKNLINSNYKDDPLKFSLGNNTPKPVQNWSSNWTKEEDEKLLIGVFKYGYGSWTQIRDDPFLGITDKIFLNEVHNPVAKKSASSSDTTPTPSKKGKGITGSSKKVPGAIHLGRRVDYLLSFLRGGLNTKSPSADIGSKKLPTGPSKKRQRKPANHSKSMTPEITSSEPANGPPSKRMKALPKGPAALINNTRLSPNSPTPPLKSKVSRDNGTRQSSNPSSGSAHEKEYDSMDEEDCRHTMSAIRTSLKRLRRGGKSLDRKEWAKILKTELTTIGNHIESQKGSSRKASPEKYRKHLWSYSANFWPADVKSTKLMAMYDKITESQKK
# Chain of Protein translocase subunit SecA (Escherichia coli (strain K12)) (P10408 whole entry): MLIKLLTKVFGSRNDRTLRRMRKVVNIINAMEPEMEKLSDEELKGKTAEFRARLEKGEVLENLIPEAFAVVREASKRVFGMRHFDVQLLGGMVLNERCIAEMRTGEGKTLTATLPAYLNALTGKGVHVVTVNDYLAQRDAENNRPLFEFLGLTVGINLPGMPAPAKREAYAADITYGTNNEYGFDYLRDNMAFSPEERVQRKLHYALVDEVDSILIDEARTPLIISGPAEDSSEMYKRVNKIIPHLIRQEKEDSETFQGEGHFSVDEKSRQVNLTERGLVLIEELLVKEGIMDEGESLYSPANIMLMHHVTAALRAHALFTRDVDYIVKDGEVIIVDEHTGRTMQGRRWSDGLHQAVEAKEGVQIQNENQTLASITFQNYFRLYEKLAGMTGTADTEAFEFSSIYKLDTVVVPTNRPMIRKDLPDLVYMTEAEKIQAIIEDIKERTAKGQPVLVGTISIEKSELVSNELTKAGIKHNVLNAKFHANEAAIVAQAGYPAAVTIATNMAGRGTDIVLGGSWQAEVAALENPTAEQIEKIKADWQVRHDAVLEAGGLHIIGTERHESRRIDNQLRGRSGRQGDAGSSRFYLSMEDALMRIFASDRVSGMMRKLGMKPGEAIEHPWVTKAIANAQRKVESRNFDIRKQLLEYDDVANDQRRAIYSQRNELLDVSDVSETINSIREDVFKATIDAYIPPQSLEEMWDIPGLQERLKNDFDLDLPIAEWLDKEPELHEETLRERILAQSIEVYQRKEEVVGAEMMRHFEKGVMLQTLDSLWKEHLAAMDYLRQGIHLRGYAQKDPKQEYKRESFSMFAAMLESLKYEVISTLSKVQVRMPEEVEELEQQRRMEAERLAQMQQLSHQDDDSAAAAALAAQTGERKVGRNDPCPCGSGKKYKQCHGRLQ
# Chain of Sialic acid-binding Ig-like lectin 9 (Homo sapiens) (Q9Y336 whole entry): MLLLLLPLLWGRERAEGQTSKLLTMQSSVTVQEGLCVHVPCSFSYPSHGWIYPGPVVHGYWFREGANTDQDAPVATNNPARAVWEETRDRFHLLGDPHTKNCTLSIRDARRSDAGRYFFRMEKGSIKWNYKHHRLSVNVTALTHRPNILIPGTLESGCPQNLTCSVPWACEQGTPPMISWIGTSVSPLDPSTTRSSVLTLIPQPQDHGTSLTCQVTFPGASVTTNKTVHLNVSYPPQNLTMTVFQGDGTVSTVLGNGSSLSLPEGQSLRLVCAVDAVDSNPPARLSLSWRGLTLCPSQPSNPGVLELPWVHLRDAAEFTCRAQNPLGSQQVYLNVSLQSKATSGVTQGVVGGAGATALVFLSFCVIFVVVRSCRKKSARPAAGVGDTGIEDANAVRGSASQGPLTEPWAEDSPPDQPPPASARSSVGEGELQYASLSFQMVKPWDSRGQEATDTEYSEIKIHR
Structure (SMILES),Percent Effect [1] [%],Percent Effect [2] [%],Percent Effect [3] [%],Percent Effect (Trypanosoma cruzi) [%],Percent Effect [4] [%],Percent Effect [5] [%],Percent Effect (Homo sapiens) [%],Percent Effect [6] [%],Percent Effect [7] [%],Percent Effect [8] [%]
CS(=O)(=O)NCc1ncn2c1CN(C(=O)CC1CCCC1)CCC2,-1.59,-1.3,-3.12,-4.77,-0.81,2.91,12.6,1.58,-2.56,-0.829
CC(C)CC(CNC(=O)NCc1cc[nH]n1)N1CCOCC1 (stereo not given),-1.69,17.9,-27,7.04,0.82,17.8,11.6,4.31,20.5,25
O=C(NCC1CCOC1)c1ccc(OCC(F)(F)F)nc1 (stereo not given),-1.32,12.8,9.89,-4.98,2.46,6.91,25.9,3.35,10.8,-2.44
Cc1nc(C)n(CC2CN(CCCOc3ccccc3C)CCO2)n1 (stereo not given),-2.1,-2.67,-2.65,1.61,2.66,0.763,7.57,-0.526,-7.69,-5.97
CCN(CC1CCOC1)C(=O)Nc1ccc(N2CCCC2)nc1 (stereo not given),-6.5,12.8,-1.33,5.35,2.87,14.2,10.2,7.18,18.1,-10.3
Cc1ccsc1CN(C)Cc1nc2c(cnn2C)c(=O)[nH]1,0.7,15.4,-7.51,0.845,2.05,10.7,27.3,7.18,18.1,-3.14
O=C(Cc1cn2ccsc2n1)N1CCCC(n2cncn2)C1 (stereo not given),-3.72,12.8,-3.95,-4.22,-5.74,13.9,31.1,4.31,13.2,-5.26
O=C(c1ccccn1)N1CCN(c2ccc(-c3cccnc3)nn2)CC1,-3.31,11.7,4.87,1.31,4.11,21.7,1.87,0.966,10,-7.95
NC(=O)c1cc(C2CCCN(CCOCC(F)(F)F)C2)n[nH]1 (stereo not given),-3.84,2.56,-22.8,9.3,-5.33,8.45,-4.53,2.39,10.8,26.2
COc1ccc(CNCc2ccnc(N3CCOCC3)c2)cc1OC,-2.27,33.3,-6.8,5.16,-8.61,10.7,11.3,6.22,20.5,-7.91
Cc1cc(C)n(CC2CCCN2CCc2ccncc2)n1 (stereo not given),-5.42,7.69,-18.5,12.5,-2.87,17.1,5.12,3.35,20.5,-3.37
CC(O)CN1CCC(CNCc2ccccc2OC(F)(F)F)CC1 (stereo not given),-4.07,10.3,-7.91,7.98,-1.64,9.81,2.5,0.478,10.8,-0.0569
c1cnc(N2CCC3(CCN(CC4CC4)CC3)CC2)nc1,-6.61,3.9,-1.99,-2.82,-5.67,6.09,-6.66,5.79,12.8,-1.89
